Laboratory results taken from PubChem BioAssay.
For part of these data: Entries with a potency or affinity are not part of this list. The list shows a part of the results. Activity calls are given as the source filed them.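 How the source made its calls, unless noted: active means substances whose mean melting-temperature shift, as a percentage of the reference inhibitor's shift, reaches about 5.3% (limit read from the data); inactive means the rest.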

Tests used:
[1] = inhibition of Brca1/Bard1 split-luciferase complementation, confirmation, counter-screen for Mdm2/MdmX interaction inhibitor project, luminescence, single concentration (AID 504668; call rule not given here); conditions: Brca1/Bard1 bimolecular luciferase complementation counterscreen, at 8 µM, stronger effect = higher value
[2] = target: Tumor necrosis factor receptor superfamily member 10B (Homo sapiens) (UniProt O14763); assay: caspase-8 TRAIL sensitization, hit retest, confirmation, cell-based, NB7+caspase-8, with/without TRAIL, luminescence panel (AID 651596; in the data active means activity above about 50%); conditions: NB7 neuroblastoma + caspase-8, TRAIL sensitization, luminescence viability, with TRAIL, mean of runs, at 10 µM, stronger effect = higher value
[3] = as above; conditions: NB7 neuroblastoma + caspase-8, without TRAIL, luminescence viability, without TRAIL, mean of runs, at 10 µM
[4] = target: Tumor necrosis factor receptor superfamily member 10B (Homo sapiens) (UniProt O14763); assay: TRAIL sensitizers in caspase-8 expressing neuroblastoma cells, dose response, NB7 cells plus caspase-8, luminescence, panel (AID 652002); conditions: NB7 neuroblastoma +caspase-8, TRAIL sensitization, luminescence viability, NB7+Caspase-8, with TRAIL, run 1; at 12.5 µM (top of the series)
[5] = target: Tumor necrosis factor receptor superfamily member 10B (Homo sapiens) (UniProt O14763); assay: as above; conditions: NB7 neuroblastoma +caspase-8, TRAIL sensitization, luminescence viability, NB7+Caspase-8, with TRAIL, run 2; at 12.5 µM (top of the series)
[6] = as above; conditions: NB7 neuroblastoma +caspase-8, no TRAIL, compound-alone cytotoxicity counter-screen, luminescence viability, NB7+Caspase-8, run 1; at 12.5 µM (top of the series) unless noted
[7] = as above; conditions: NB7 neuroblastoma +caspase-8, no TRAIL, compound-alone cytotoxicity counter-screen, luminescence viability, NB7+Caspase-8, run 2; at 12.5 µM (top of the series) unless noted
[8] = target: Carboxy-terminal domain RNA polymerase II polypeptide A small phosphatase 1 (Homo sapiens) (UniProt Q9GZU7); assay: Scp-1 binding by thermal shift, confirmation, orthogonal assay for Scp-1 inhibitor project, biophysical, differential scanning fluorimetry (AID 540329); conditions: Recombinant SCP1, Sypro Orange thermal shift Tm; at 40 µM; stronger effect = higher value;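 further: 0% = Tm of DMSO wells and 100% = Tm with sodium orthovanadate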
[9] = PABP1 MLLE–PAM2 binding inhibitor potency, dose response, biochemical, fluorescence polarization, FITC-PAM2 peptide (AID 602259;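 active means mean IC50 at or below a set limit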); conditions: GST-MLLE/FITC-PAM2 peptide binding
[10] = Peg3 promoter reporter inhibitors, retest, confirmation, cell-based, HeLa, luciferase reporter, single concentration (AID 602417;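 active means at 20 µM dose, 40% or more inhibition averaged across four replicates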); conditions: HeLa PEG-Prom luciferase reporter, luminescence, overnight; at 20 µM; stronger effect = higher value
[11] = HIF-2a reporter inhibitor retest, confirmation, luminescence, 786-0 RCC cells (AID 651580;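 active means mean inhibition across four replicates of at least 40 percent at the single tested concentration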); conditions: HIF-2a luciferase reporter luminescence, overnight, at 18.8 µM, stronger effect = higher value
[12] = HIF-1a luciferase reporter signal reduction – MiaPaCa-2 cells, single concentration, counter-screen for HIF-2a inhibitor project, confirmation (AID 651589;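 active means mean inhibition of the reporter signal across four replicates at the single tested dose of 50% or more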); conditions: MiaPaCa-2 HIF-1a luciferase reporter, desferoxamine, overnight; at 18.8 µM; stronger effect = higher value
PEG-3 [13] = target: PEG-3 (UniProt Q6IN02); assay: Peg3 promoter luciferase inhibitors, potency, dose response, cell-based, HeLa, CREF/GAPDH counter-screen panel (AID 624167); conditions: CREF/GAPDH counter-screens; HeLa PEG-Prom luciferase reporter, overnight, run 1, dose range 1, at 100 µM (top of the series) unless noted
PEG-3 [14] = target: PEG-3 (UniProt Q6IN02); assay: as above; conditions: CREF/GAPDH counter-screens; HeLa PEG-Prom luciferase reporter, overnight, run 2, dose range 1, at 100 µM (top of the series) unless noted
Rat fibroblasts (CREF) [15] = assay: as above; conditions: CREF/GAPDH counter-screens; run 1, dose range 1, at 100 µM (top of the series)
Rat fibroblasts (CREF) [16] = assay: as above; conditions: CREF/GAPDH counter-screens; run 2, dose range 1, at 100 µM (top of the series)

Chain of Carboxy-terminal domain RNA polymerase II polypeptide A small phosphatase 1 (Homo sapiens) (Q9GZU7 76-261 limits assumed): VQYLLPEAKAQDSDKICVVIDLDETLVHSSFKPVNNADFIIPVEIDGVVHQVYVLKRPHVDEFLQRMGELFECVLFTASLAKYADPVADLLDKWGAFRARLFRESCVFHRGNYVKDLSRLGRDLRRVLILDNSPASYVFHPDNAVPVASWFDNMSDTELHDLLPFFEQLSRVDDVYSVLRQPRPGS
Chain of Tumor necrosis factor receptor superfamily member 10B (Homo sapiens) (O14763 whole entry, looked up): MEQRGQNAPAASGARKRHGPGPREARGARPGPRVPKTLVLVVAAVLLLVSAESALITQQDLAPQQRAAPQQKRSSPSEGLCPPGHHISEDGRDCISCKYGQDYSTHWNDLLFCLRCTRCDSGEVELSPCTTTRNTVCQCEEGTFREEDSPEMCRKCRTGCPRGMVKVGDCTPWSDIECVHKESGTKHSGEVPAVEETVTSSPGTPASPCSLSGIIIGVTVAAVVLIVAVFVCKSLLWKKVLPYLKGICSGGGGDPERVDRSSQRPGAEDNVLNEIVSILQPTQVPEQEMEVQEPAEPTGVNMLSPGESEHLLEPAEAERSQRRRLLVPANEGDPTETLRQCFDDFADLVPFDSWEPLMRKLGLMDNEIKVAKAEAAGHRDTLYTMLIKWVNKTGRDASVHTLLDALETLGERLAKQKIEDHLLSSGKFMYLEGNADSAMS
Chain of PEG-3 (Q6IN02 whole entry, looked up): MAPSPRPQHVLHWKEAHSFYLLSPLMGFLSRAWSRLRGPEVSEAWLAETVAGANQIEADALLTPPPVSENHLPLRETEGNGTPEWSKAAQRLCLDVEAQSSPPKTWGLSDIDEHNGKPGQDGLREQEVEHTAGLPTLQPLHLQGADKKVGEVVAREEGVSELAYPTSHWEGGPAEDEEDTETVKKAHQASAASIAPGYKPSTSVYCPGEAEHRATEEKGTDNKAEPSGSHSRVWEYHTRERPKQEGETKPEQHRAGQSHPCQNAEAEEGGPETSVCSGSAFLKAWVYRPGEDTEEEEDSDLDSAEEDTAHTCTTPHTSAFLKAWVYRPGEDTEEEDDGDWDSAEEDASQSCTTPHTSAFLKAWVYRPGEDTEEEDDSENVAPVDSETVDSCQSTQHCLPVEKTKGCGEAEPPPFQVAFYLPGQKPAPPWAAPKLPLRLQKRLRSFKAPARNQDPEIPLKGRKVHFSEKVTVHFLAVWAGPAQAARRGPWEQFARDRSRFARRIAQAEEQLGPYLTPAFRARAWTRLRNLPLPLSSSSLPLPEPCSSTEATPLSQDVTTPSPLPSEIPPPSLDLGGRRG

Question: Which inhibition [1] does the source give for `CCCCCCc1cc2cc(S(=O)(=O)c3ccc(F)c(Cl)c3)c(=O)oc2cc1O` here?
Answer: The inhibition was 27.6% (active).

Question: And the activity [2]?
Answer: Its activity is 55.4%.

Question: And the activity [3]?
Answer: Its activity is 40%.

Question: What about the activity, % sensitization [4] of the same compound?
Answer: The activity, % sensitization was -8.78%.

Question: And the activity, % sensitization [5]?
Answer: The activity, % sensitization was -2.26%.

Question: And the activity, % sensitization [6]?
Answer: The activity, % sensitization was -6.43%.

Question: And the activity, % sensitization [7]?
Answer: Its activity, % sensitization is -24.8%.

Question: For `CCOC(=O)c1sc(NC(=O)c2cc(-c3ccccc3C)nc3ccccc23)c(C#N)c1C`, which inhibition [1] is on record?
Answer: The inhibition was 32.4% (active).

Question: And the activity [2]?
Answer: The activity was 54.4%.

Question: And the activity [3]?
Answer: Its activity is 40.4%.

Question: What about the activity, % sensitization [4] of the same compound?
Answer: The activity, % sensitization was 16.7%.

Question: What about the activity, % sensitization [5] of the same compound?
Answer: Its activity, % sensitization is -4.14%.

Question: And the activity, % sensitization [6]?
Answer: The activity, % sensitization was 4.11%.

Question: What about the activity, % sensitization [7] of the same compound?
Answer: The activity, % sensitization was -11.3%.

Question: Which thermal shift relative to vanadate control [8] does the source give for `O=C(COc1ccc(-n2cnnn2)cc1)Nc1ccccc1Cl` here?
Answer: Its thermal shift relative to vanadate control is -5.03% (inactive).

Question: Which thermal shift relative to vanadate control [8] does the source give for `CCCCCN1CC(O)=C(c2nc(-c3ccc(Cl)cc3)cs2)C1=N` here?
Answer: Its thermal shift relative to vanadate control is -7.73% (inactive).

Question: For `C[C@H](CO)N1C[C@H](C)[C@H](CN(C)C(=O)Nc2ccc(C(F)(F)F)cc2)Oc2c(NC(=O)c3ccncc3)cccc2C1=O`, which thermal shift relative to vanadate control [8] is on record?
Answer: Its thermal shift relative to vanadate control is 1.36% (inactive).

Question: Which IC50 [9] does the source give for `C[c-]1[c-](C)[c-](C)[c-](C)[c-]1C.[Fe].c1cc2nccc(N3CCCC3)[c-]2c1` (stereo not given) here?
Answer: Its IC50 is > 66 µM (inactive).

Question: Which inhibition [10] does the source give for `C=CC[C@@H](CC(=O)N[C@@H](CO)Cc1ccccc1)C(=O)N[C@H](COC(=O)[C@H](CC=C)CC(=O)OC(C)(C)C)Cc1ccccc1` here?
Answer: Its inhibition is 6.88% (inactive).

Question: Which results are given for `Cc1c(CCC(=O)O)c(=O)oc2c(C)c(OCc3ccccc3Cl)ccc12`?
Answer: inhibition [11]: 63.3% (active); inhibition [12]: 46.2% (inactive)

Question: For `O=C(O)c1ccc(N/N=C/c2ccc3ncccc3c2)cc1`, which inhibition [11] is on record?
Answer: The inhibition was 66.4% (active).

Question: And the inhibition [12]?
Answer: Its inhibition is 39.2% (inactive).

Question: Which results are given for `Cc1ccc(OCC(=O)c2cc(C)n(Cc3ccco3)c2C)c([N+](=O)[O-])n1`?
Answer: inhibition [10]: 71.5% (active); inhibition [11]: 64.6% (active); inhibition [12]: 82.9% (active); inhibition (PEG-3 [13]): 58%; inhibition (PEG-3 [14]): 62.9%; inhibition (Rat fibroblasts (CREF) [15]): -20.4%; inhibition (Rat fibroblasts (CREF) [16]): -12.2%
